Screening results from PubChem BioAssay.
Most compounds without a hit are left out; they make up all but 8.6% or so of the library.
MARV entry inh: Marburg virus entry inhibition; Marburg virus pseudotype entry/binding inhibition, cell-based; Potency, µM (doses to about 49.2 µM), inactives show at the top dose activity change, negative = inhibition, actives largely listed as inhibitors; 6.5% of 18,000 active
Lassa entry: Lassa virus entry inhibition. Potency, µM (titrated, usually from 49.2 µM), for the others: top-dose activity change, negative = inhibition, hits mostly inhibitors. Lassa virus pseudotyped entry inhibition, cell-based qHTS. 4.1% of 18,000 active
Active calls of the source: *; ? = inconclusive; / = no result given; ! = not confirmed by another sample; [ ] = another dose, or the depositor's remark. Calls come from the whole dose curve; tested in HEK293 cells. % is set by controls: 0 for no effect and ±100 for the full control effect; potency is the fitted concentration of half-maximal effect.

SMILES	MARV entry inh	Lassa entry
C=CCOC(=O)N[C@H](c1cccc(OC)c1)[C@H](C)C=CCC(=O)OC	15%[8.59 µM]	/
CC1=C(/C=C/C(C)=C/C=C/C(C)=C/C=C/C=C(C)/C=C/C=C(C)/C=C/C(=O)[C@]2(C)CC(O)CC2(C)C)C(C)(C)CC(O)C1 (some centres undefined)	8%	6%
CCOC(=O)C1=CN(CCNC(=O)OC(C)(C)C)C(=O)NC1c1ccccc1 (centres undefined)	21%[8.59 µM]	-15%[8.59 µM]
COC(=O)C[C@H]1c2ccccc2[C@@H]2C(=C[C@@H](C)[C@H]3C(=O)N(O)C(=O)[C@H]32)N1C(=O)OC	8%[8.59 µM]	4%[8.59 µM]
CCCCN(CCCC)CCCOC(=O)c1ccc(N)cc1	22µM*!	?
COc1ccc(COC(=O)NN=C2C[C@@H](O)[C@@H](O)[C@@H]3[C@H]4C(=O)N(c5ccc(F)cc5F)C(=O)[C@@H]4CC[C@H]23)cc1	30%[8.59 µM]	1.3µM*
CCC=C1C(=O)[C@]2(C(=O)c3ccccc3)C[C@H]3CCC(CCC)(C2=O)[C@@]13OC	?	-11%[8.59 µM]
CCCCCC(=O)N1C[C@@H](n2cc(COC(=O)c3ccccc3)nn2)[C@H](O)C[C@H]1c1ccc(OC)cc1	26%	-20%
Cc1ccc(-c2ccc(C(=O)NCc3ccc(Cl)cc3)o2)c2ccccc12	-9%	?
COC(=O)[C@H]1[C@H]2C[C@@H]3c4[nH]c5cc(OC)ccc5c4CCN3C[C@H]2C[C@@H](OC(=O)/C=C/c2cc(OC)c(OC)c(OC)c2)[C@@H]1OC	10µM*	-28%[17.8 µM]
O=C1C(=O)c2ncccc2-c2cccnc21	?	2.5µM*
COc1ccccc1O	24%[107 µM]	-13%[107 µM]
OCCN1CCN(CC/C=C2/c3ccccc3Sc3ccc(Cl)cc32)CC1	?	-28%[17.8 µM]
COC(=O)C(O)C(O)(CCC(C)C)C(=O)OC1C(OC)=CC23CCCN2CCc2cc4c(cc2C13)OCO4 (centres undefined)	0.004µM*	0.13µM*
Cc1ccc(O)c([C@H](CCN(C(C)C)C(C)C)c2ccccc2)c1	10µM*	?
CC[C@@H](C)[C@H](N)C(=O)O	4%	-3%
CC(C)=CCCC(C)=CCON=C1C[C@@H](O)[C@@H](O)[C@@H]2[C@H]3C(=O)N(C[C@@H]4CCCO4)C(=O)[C@@H]3CC[C@@H]12	-5%[8.59 µM]	3%[8.59 µM]
COC1=C2C[C@@H](C)C[C@H](OC)[C@H](O)[C@@H](C)/C=C(\C)[C@H](OC(N)=O)[C@@H](OC)/C=C\C=C(/C)C(=O)NC(=CC1=O)C2=O	16µM*	18µM*
COC(=O)C1=C(C)N(Cc2ccccc2)C(=NCCc2cccnc2)NC1c1ccc(Br)cc1 (centres undefined)	4%[8.59 µM]	-4%[8.59 µM]
CC(=O)OC1CCC2(C)C3=C(CCC2C1(C)C)[C@@]1(C)CCC(C(C)CCC=C(C)C)[C@@]1(C)CC3 (some centres undefined)	-14%	-8%
CC(=O)OC[C@H]1O[C@H](C#Cc2ccccc2Cl)C=C[C@H]1OC(C)=O	-1%[8.59 µM]	-5%[8.59 µM]
C=C[C@@H](C[C@@H]1C=C[C@H]2C[C@H](C=C)OP(=O)(O1)O2)O[Si](C)(C)C(C)(C)C	?	-11%
COc1cc2ncn(-c3cc(OC(C)c4ccccc4Cl)c(C(N)=O)s3)c2cc1OC (centres undefined)	3.5µM*	/
CC1(C)CC(n2cnc(-c3ccc(F)cc3)c2-c2ccnc(N)n2)CC(C)(C)N1	?	27%
CCC[C@H]1CN(c2ccccc2)C(=O)[C@H]1CC(=O)Nc1ccc(Br)cc1	-44%	-15%
SMILES	MARV entry inh	Lassa entry
COC1=C[C@H](C(=O)NC2CCN(Cc3ccccc3)CC2)[C@@]2(C)Cc3ccccc3[C@@H]2CC1=O	-18%[8.59 µM]	28%[8.59 µM]
COC(=O)[C@@H]1CC[C@H](C)[C@@H](c2ccc(C)cc2)N1C(=O)c1ccc(C=NO[C@H](C)CN2CCCc3nc(C)c(C)cc32)cc1	?	7%[8.59 µM]
O=C(NCC1(N2CCCCC2)CCCCC1)c1ccc(-n2cc(NC(=O)c3cccnc3)cn2)cc1	4µM*	-5%
CC1=C[C@@H](C)OC2(C1)C(=O)N(Cc1ccc(Br)cc1)c1cccc(Br)c12 (some centres undefined)	4%[8.59 µM]	-2%[8.59 µM]
CN(C)CCOc1ccc(-c2nc(-c3ccc4c(c3)CCC4=NO)c(-c3ccncc3)[nH]2)cc1	?	-95%
C(=C\c1ccccc1)/CN1CCN(CCOC(c2ccccc2)c2ccccc2)CC1	8.9µM*	32µM*
COc1ccc([C@]23Cc4cc(OC)c(OC)cc4[C@H](O2)c2c(c4ccccc4oc2=O)O3)cc1	5%[8.59 µM]	22%[8.59 µM]
CN(C)CCOC(c1ccc(Cl)cc1)c1ccccn1 (centres undefined)	?	-6%
CCCC(=O)O[C@]1(C(=O)CCl)[C@@H](C)C[C@H]2[C@@H]3CCC4=CC(=O)C=C[C@]4(C)[C@@]3(F)C(=O)C[C@@]21C	7.9µM*	?
CC(C)CON=C1C[C@@H](O)[C@@H](O)[C@@H]2[C@H]3C(=O)N(C4CCCCC4)C(=O)[C@@H]3CC[C@H]12	?	31%[8.59 µM]
O=C1N(Cc2ccc(Br)cc2)c2cccc(Br)c2[C@@]12O[C@H](COc1ccccc1)CC1=CCCC12 (some centres undefined)	11%[8.59 µM]	-18%[8.59 µM]
CN(C)C(=O)OC1=C(c2ccccc2)Sc2ccccc2-n2cccc21	-18%	?
COc1cccc([C@@H]2Oc3ccc(Br)cc3C(=O)[C@@H]2O)c1	31%[8.59 µM]	34%[8.59 µM]
CCCCCCN1C[C@@H](O)[C@H](n2cc(C3CC3)nn2)C[C@H]1c1ccc(C)cc1	-49%	/
C=CCNC1=C2C[C@@H](C)C[C@H](OC)[C@H](O)[C@@H](C)/C=C(\C)[C@H](OC(N)=O)[C@@H](OC)/C=C\C=C(/C)C(=O)NC(=CC1=O)C2=O	?	3.5µM*!
COCCN1C(=O)N(C)C(c2ccccc2)C(C(C)=O)=C1C (centres undefined)	?	-18%[8.59 µM]
COC(=O)C1=C(C)NC(C)=C(C(=O)O[C@H]2CCN(Cc3ccccc3)C2)[C@H]1c1cccc([N+](=O)[O-])c1	22µM*	?
COc1cccc(C2(CC(=O)N3CCN(c4ccccc4O)CC3)CC(=O)N(C3CCCC3)C2=O)c1 (centres undefined)	-14%	-27%
C=C[C@@H](O)C[C@H]1C=C[C@@H]2C[C@H](C=C)OP(=O)(O1)O2	2%	9%
C=CC(=O)Nc1cc2c(Nc3ccc(F)c(Cl)c3)ncnc2cc1OCCCN1CCOCC1	7.1µM*	?
Cn1c(SCc2ccccc2)nnc1C1CCCN(Cc2cccc3ncccc23)C1 (centres undefined)	10%	-1%
COC(=O)c1c(C)cc(OC(=O)c2c(C)cc(O)c(C=O)c2O)c(C)c1O	?	7.9µM*
CCCCCC(=O)N1C[C@@H](O)[C@H](n2cc(C3CC3)nn2)C[C@H]1c1ccccc1	21%	15%
N#Cc1cccc(OCc2cn(CC(=O)c3ccc(O)cc3)nn2)c1	1%	-15%
COc1ccc(C(=O)CC(=O)c2c(O)cc(OC)cc2OC)cc1	18%[8.59 µM]	-12%[8.59 µM]
CN(C)CCOC(c1ccccc1)c1ccccc1 (tested in a mixture with another compound)	-11%	-4%
CCN(CC)CCNC(=O)COc1ccc(Cl)cc1	-28%	4%
